Test results: the antibiotic and cytotoxicity screens of Wong et al. (2023)
The whole screen tested about 39,000 compounds, of which about 3,300 (8.5%) were called active. For the sample, actives were picked, then their nearest neighbours and some compounds at random.

Each compound was assayed on HepG2 (assay: cytotoxicity call (relative viability < 0.9)). Conditions: 10 µM.

SMILES	cytotoxicity call
CC[C@@H](C)C(=O)O[C@H]1[C@H](O)[C@H]2[C@@H](CN3C[C@@H](C)CC[C@@H]3[C@@]2(C)O)[C@H]2C[C@]34O[C@]5(O)[C@@H](OC(=O)[C@@](C)(O)CC)CC[C@@]3(C)[C@@H]5[C@@H](OC(C)=O)[C@@H](OC(C)=O)[C@@H]4[C@@]21O	inactive
C=C(C)C1Cc2c(ccc3c(=O)c4c(oc23)COc2cc(OC)c(OC)cc2-4)O1 (stereo not given)	inactive
O=C1C=C2C(=CCO[C@@H]2O)O1	inactive
C[C@H](CO)N1C[C@H](C)[C@H](CN(C)C(=O)Oc2ccccc2)OCc2ccccc2-c2c(n(C)c3ccccc23)C1=O	inactive
O=C1CC[C@]2(CCCN(Cc3cnc[nH]3)C2)N1	inactive
C#CCO[C@H]1CN2CCC1CC2	inactive
CCCCCCCCCCCCCCCC[n+]1ccccc1.[Cl-]	active
O=c1ccc(=O)[nH][nH]1	inactive
CCN1C[C@]2(COC)CC[C@H](O)[C@@]34[C@@H]2[C@@H](OC)[C@@H]([C@@H]13)[C@@]1(OC(C)=O)C[C@H](OC)[C@H]2C[C@H]4[C@@H]1[C@@H]2OC(C)=O	inactive
CCN(CC)C(=O)C1=NO[C@]2(CCNC2)C1	inactive
CC=C1CC(C)C(O)(CO)C(=O)OCC2=CCN3CCC(OC1=O)C23 (stereo not given)	inactive
N[C@@]1(C(=O)O)CC[C@H](C(=O)O)C1	inactive
NCCc1nc2ccccc2[nH]1	inactive
COc1ccc(OC(=O)N(C)C[C@@H]2OCc3ccccc3-c3c(n(C)c4ccccc34)C(=O)N([C@@H](C)CO)C[C@@H]2C)cc1	inactive
O=[N+]([O-])c1cc(O)c(O)c([N+](=O)[O-])c1	inactive
Nc1ccc(N2CCNCC2)cc1	inactive
C[C@@H](CN)CC(=O)O	inactive
Cc1cc2c(C(C)C)c(O)c(O)c(C=O)c2c(O)c1-c1c(C)cc2c(C(C)C)c(O)c(O)c(C=O)c2c1O [listing 2 of 2 here]	inactive
O=[As]O[As]=O (stereo not given)	active
CC[C@@H](C(=O)[C@@H](C)[C@@H](O)[C@H](C)[C@@H]1O[C@@H]([C@@H](CC)C(=O)O)CC[C@@H]1C)[C@H]1O[C@]2(C=C[C@@H](O)[C@]3(CC[C@@](C)([C@H]4CC[C@](O)(CC)[C@H](C)O4)O3)O2)[C@H](C)C[C@@H]1C	inactive
CC[C@@H](CN)c1ccccc1	inactive
CC12CCC(O)CC1CCC1C2CC(O)C2(C)C(C3=CC(=O)OC3)CCC12O (stereo not given)	active
[N-]=[N+]=NCc1ccccc1C[C@@]1(C(=O)NCCN2CCOCC2)N=C(c2ccc(OCCCO)cc2)O[C@@H]1c1ccccc1N=[N+]=[N-]	active
Oc1ccc(Cl)cc1Cc1cc(Cl)ccc1O	active
C[CH2][Hg][S]c1ccccc1C(=O)[O-].[Na+]	active
COc1cccc(C2(N)CCCC2)c1	inactive
O=C1CC2OCC=C3CN4CCC56c7ccccc7N1C5C2C3CC46.O=S(=O)(O)O (stereo not given)	active
N[C@@H](Cn1oc(=O)[nH]c1=O)C(=O)O	inactive

SMILES	cytotoxicity call
NC(=O)[C@H]1CNC(=O)C1	inactive
CCN(CC)CCOC(=O)C(O)(c1ccccc1)c1ccccc1.Cl	inactive
CCn1nnnc1N	inactive
C1CC2(CCN1)OCCO2	inactive
CS(=O)(=O)N1CCO[C@]2(COCCN(Cc3ccncc3)C2)C1	inactive
CN1C[C@H]2CN[C@H]2C1	inactive
[N-]=[N+]=Nc1ccccc1C[C@]1(C(N)=O)N=C(c2ccc(OCCCO)cc2)O[C@H]1c1ccccc1N=[N+]=[N-]	inactive
N[C@@H](Cc1ccccc1)c1ccc2c(c1)OCCO2	inactive
CC(C)C[C@@H](N)C1(c2ccc(Cl)cc2)CCC1	inactive
Clc1cc2c(cc1Cl)Oc1cc(Cl)c(Cl)cc1O2	inactive
Cc1cc2c(C(C)C)c(O)c(O)c(C=O)c2c(O)c1-c1c(C)cc2c(C(C)C)c(O)c(O)c(C=O)c2c1O [listing 1 of 2 here]	active
CC(=O)O[C@H]1C[C@@H](OC(C)=O)C(C)(C)[C@@H]2C[C@@H](OC(C)=O)[C@]3(C)[C@H](CC[C@@]4(C)[C@H](c5ccoc5)C[C@H]5O[C@@]534)[C@@]12C	inactive
OCC(Br)(Br)Br	inactive
O=C(O)CF.[NaH]	inactive
C[N+](C)(C)CCCCCCCCCC[N+](C)(C)C.[Br-].[Br-]	inactive
C[C@@H](N)Cc1c[nH]c2ccc(OCc3cccs3)cc12	inactive
C1CCNCC1	inactive
CC(C)(C)c1o[nH]c(=O)c1C[C@@H](N)C(=O)O	inactive
O=C(NC(=O)c1c(F)cccc1F)Nc1cc(Cl)c(OC(F)(F)C(F)C(F)(F)F)cc1Cl (stereo not given)	active
CC(C)[C@H]1CNC(=O)C1	inactive
CN(CC[C@H](N)CC(=O)N[C@H]1C=C[C@@H](n2ccc(N)nc2=O)O[C@@H]1C(=O)O)C(=N)N	inactive
O.O=P1(N(CCCl)CCCl)NCCCO1 (stereo not given)	inactive
COC(C)(C)CCCC(C)CC=CC(C)=CC(=O)OC(C)C (stereo not given)	inactive
CC1=C2C3OC(=O)C(C)C3CCC2(C)C=CC1=O (stereo not given)	inactive
C[C@H](O)[C@]12[C@@H]3CC=C[C@H]1N2CC3 (stereo not given in full)	inactive
OCC(O)C1OC2OC(C(Cl)(Cl)Cl)OC2C1O (stereo not given)	inactive
Cc1ccc(C=C2C(=O)NC(=O)NC2=O)cc1	inactive
